Screening data: PubChem BioAssay, several laboratories
eLon inh: inhibits E. coli Lon protease; inhibition, % at 7.94 µM; AID 602123; purified E. coli Lon protease, fluorescence polarization; actives 0.42% (n = 360,000); in the data active means inhibition above about 13%, passing the limit was not always enough
MCL1-BIM inh: inhibitors of human MCL1 binding to BIM-BH3 peptide. Q07820. inhibition, % at 10.9 µM. GST-MCL1 / FITC-Bim-BH3 fluorescence polarization. actives 0.68% (n = 320,000);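 active means inhibition above the mean inhibition of all tested compounds plus 3 SD, set per campaign, cut at about 40% in these data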;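 further: higher means more loss of mP so more displacement of Bim peptide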
BCLXL inh: Bcl-xL (human) inhibition. Q07817. GST-Bcl-xL / FITC-Bim BH3 peptide fluorescence polarization. inhibition, % at 10.9 µM. actives 0.7% (n = 320,000). AID 2129;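 active means inhibition above the mean of all tested compounds plus 3 SD, cutoff set per campaign, cut at about 30% in these data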;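 further: inhibitors lower millipolarization by displacing the labeled peptide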
Target sequence (Q07817 whole entry, looked up): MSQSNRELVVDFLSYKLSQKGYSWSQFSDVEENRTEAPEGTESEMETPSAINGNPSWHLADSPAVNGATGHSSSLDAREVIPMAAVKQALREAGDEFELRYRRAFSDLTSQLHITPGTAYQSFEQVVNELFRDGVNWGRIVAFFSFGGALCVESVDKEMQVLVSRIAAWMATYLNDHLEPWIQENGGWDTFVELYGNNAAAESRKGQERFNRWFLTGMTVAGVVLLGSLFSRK
GLD-1 RNA inh: GLD-1-TGE RNA interaction inhibition (C. elegans); Q17339; AID 2280; inhibition, % at 5.96 µM; purified GLD-1 + fluorescein TGE RNA, fluorescence polarization; actives 0.44% (n = 320,000);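 active means percent inhibition above a per-plate cutoff, the plate mean of test compounds plus 3 SD, cut at about 30% in these data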
Target sequence (Q17339 whole entry, looked up): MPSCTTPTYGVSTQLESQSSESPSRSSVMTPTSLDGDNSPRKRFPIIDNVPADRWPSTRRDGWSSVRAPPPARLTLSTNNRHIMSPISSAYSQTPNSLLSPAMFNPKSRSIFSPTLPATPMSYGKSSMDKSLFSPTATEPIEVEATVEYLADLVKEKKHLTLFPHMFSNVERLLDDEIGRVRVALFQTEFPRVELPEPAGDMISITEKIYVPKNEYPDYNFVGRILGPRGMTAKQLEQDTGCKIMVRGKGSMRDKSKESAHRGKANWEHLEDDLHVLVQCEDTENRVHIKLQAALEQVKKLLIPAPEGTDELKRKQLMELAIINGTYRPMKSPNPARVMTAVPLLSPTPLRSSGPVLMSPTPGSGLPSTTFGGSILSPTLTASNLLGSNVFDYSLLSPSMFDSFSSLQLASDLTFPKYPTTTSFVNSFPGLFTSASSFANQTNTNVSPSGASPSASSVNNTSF
Keap1-Nrf2 PPI: disrupts human Keap1 binding to Nrf2 peptide; Keap1 Kelch-Nrf2 peptide fluorescence polarization, 1536-well; inhibition, % at 9.4 µM; actives 0.15% (n = 340,000); in the data active means inhibition above about 12%; inconclusive means no clear call, values can overlap the other calls; inactive means below about 7.3%;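 further: human Keap1 Kelch domain with fluorescein labeled Nrf2 9mer peptide probe; higher means more block of Keap1 binding to Nrf2 peptide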
C-LANA FP: inhibitors of KSHV LANA C-terminal domain DNA binding. inhibition, % at 9 µM. AID 504423. MBP-C-LANA/FAM-LBS DNA binding, fluorescence polarization. actives 0.078% (n = 340,000);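 active means highest replicate inhibition at or above 60% at 9 µM, even if other replicates fall short; inactive means all replicates below 60% inhibition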
BCLXL inh confirm: counter-screen for MCL1 inhibitors: confirmation of human Bcl-xL inhibitors. GST-Bcl-xL / FITC-Bim BH3 peptide FP binding. inhibition, % at 10.9 µM. shares compounds with MCL1-BIM inh. actives 54% (n = 1,700);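 active means inhibition above a cutoff equal to the mean inhibition of all tested compounds plus 3 SD, cut at about 30% in these data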
MCL1 inh confirm: confirmation of human MCL1 and BIM-BH3 interaction inhibitors | actives 61% (n = 1,700) | inhibition, % at 10.9 µM | shares compounds with MCL1-BIM inh | GST-MCL1 / FITC-Bim-BH3 fluorescence polarization | AID 2168;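 active means inhibition above the average of all tested compounds plus 3 SD, cut at about 40% in these data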
Large screens that a line does not name were inactive (follow-up assays come after a bar, where shown). Most compounds without a hit are left out; they make up all but 1.3% or so of the library.

COC(=O)c1ccc(N)c(N=CC2=C(O)CC(C)(C)CC2=O)c1	MCL1-BIM inh 89, BCLXL inh 87, GLD-1 RNA inh 73 | BCLXL inh confirm inactive | MCL1 inh confirm inactive
O=C(O)c1cc(S(=O)(=O)N2CCN(S(=O)(=O)c3ccc4ccccc4c3)CC2)ccc1Br	none (no result: MCL1-BIM inh, BCLXL inh)
CN(C)c1ccc(NC(=S)Nc2ccc3c(c2)c(=O)n(C)n3-c2ccc(C(C)(C)C)cc2)cc1	none (no result: MCL1-BIM inh, BCLXL inh, GLD-1 RNA inh, Keap1-Nrf2 PPI, C-LANA FP)
Oc1ccc(-c2csc(-c3c[nH]c4ccccc34)n2)c(O)c1	none
COCCNC(=O)CN(C(=O)CCC(=O)Nc1ccccn1)c1ccccc1F	none
COc1ccc(OC)c(NC(=O)C2CCCN(S(=O)(=O)c3c(C)noc3C)C2)c1 (stereo unspecified)	none
O=C(O)CN1C(=O)/C(=C\C(Br)=C\c2ccccc2)SC1=S	MCL1-BIM inh 43 | BCLXL inh confirm 33 | MCL1 inh confirm 47
CC(C)c1nn(-c2cc(C(F)(F)F)ccn2)c(=O)o1	none
O=C(CCNC(=O)c1ccccc1Cl)NCCc1ccc(C(F)(F)F)cc1	none
COc1cccc(OCCCn2cc(/C=C3/C(=N)N4C=C(C)SC4=NC3=O)c3ccccc32)c1	MCL1-BIM inh 66.0, BCLXL inh 58.7 | BCLXL inh confirm inactive | MCL1 inh confirm inactive
C=CCSc1nnc(NC(=O)CCN2C(=O)C3CC=CCC3C2=O)s1 (stereo unspecified)	MCL1-BIM inh active, BCLXL inh 85, GLD-1 RNA inh 77 | BCLXL inh confirm inactive | MCL1 inh confirm inactive
CCc1c(C)nc(SCC(=O)Nc2c(C)n(C)n(-c3ccccc3)c2=O)[nH]c1=O	none
CCOc1ccc(N/C(=C(/C(Cl)=C(Cl)Cl)[N+](=O)[O-])n2cncn2)cc1	MCL1-BIM inh 93, BCLXL inh 92, GLD-1 RNA inh 55 (no result: eLon inh, Keap1-Nrf2 PPI, C-LANA FP) | BCLXL inh confirm 121 | MCL1 inh confirm 156
COC(=O)C1=C(C)N(CCCC(=O)O)C(=O)NC1c1cc2c(cc1[N+](=O)[O-])OCO2 (stereo unspecified)	MCL1-BIM inh 51.7, BCLXL inh 53.5 | BCLXL inh confirm inactive | MCL1 inh confirm inactive
Cc1ccc2c(c1C)NC(C(=O)O)C1CC=CC21 (stereo unspecified)	MCL1-BIM inh 76.0, BCLXL inh 48.4 | BCLXL inh confirm 47.3 | MCL1 inh confirm 88.8
CCOc1ccc(NC(=O)c2sc3nc(C)nc(N4CCOCC4)c3c2C)cc1	none
O=C(NC1CC1)c1cc2c(F)cccc2s1	none
CCC/C=C/c1ccc(CN2C(C(C)C)C(=O)N(Cc3cn(CC4CCCCC4)nn3)CCS2(=O)=O)cc1 (stereo unspecified)	none (no result: MCL1-BIM inh, BCLXL inh, GLD-1 RNA inh, Keap1-Nrf2 PPI, C-LANA FP)
COc1ccc(Br)cc1/C=c1\sc2nc(-c3ccco3)nn2c1=O	MCL1-BIM inh 80.1, BCLXL inh 39.8 | BCLXL inh confirm inactive | MCL1 inh confirm 49.8
COc1cc(-c2nc(-c3ccccn3)no2)cc(OC)c1OC	MCL1-BIM inh 41.4 | BCLXL inh confirm inactive | MCL1 inh confirm inactive
COC(C[C@H](O)C[C@H](O)COCc1ccccc1)OC	none (no result: MCL1-BIM inh, BCLXL inh, GLD-1 RNA inh)
Cc1ccc2[nH]c(=O)c3cc(C(=O)NC(C)C)sc3c2c1	MCL1-BIM inh 167, BCLXL inh 138, GLD-1 RNA inh 155 | BCLXL inh confirm inactive | MCL1 inh confirm inactive
CCN(CC)C(=O)CSc1nc2sc3c(c2c(=O)n1CCOC)CCC3	none
Cc1ccc[n+](CC2OCc3ccccc3CO2)c1	none
O=C1C=C(N(CCO)Cc2ccccc2)c2ccccc2C1=O	none (no result: MCL1-BIM inh, BCLXL inh, GLD-1 RNA inh)
COCCNC(=O)C1CC2Cn3c(nc4ccccc43)C2N1C (stereo unspecified)	none
CCOc1ccc(NCC(=O)N/N=C/C=C/c2ccccc2)cc1	none
Cc1cccc(-n2cc(C(=O)O)c(=O)cc2C)c1	none
COc1ccc(NC(=O)c2c3c(nc4ccccc24)CCC3)cc1S(=O)(=O)N1CCOCC1	MCL1-BIM inh 49.9 | BCLXL inh confirm inactive | MCL1 inh confirm 44.9
CCn1c(/C=C/c2cc[n+](C)cc2)nc2ccccc21	MCL1-BIM inh 75, BCLXL inh 74 | BCLXL inh confirm 65 | MCL1 inh confirm 65
CC1CCN(C(=O)COC(=O)c2ccc3c(c2)C(=O)N(Cc2ccco2)C3=O)CC1	none (no result: MCL1-BIM inh, BCLXL inh, GLD-1 RNA inh)
COc1cc(N)c(Cc2nccc3cc(OC)c(OC)cc23)cc1OC	MCL1-BIM inh 121, BCLXL inh 115 | BCLXL inh confirm inactive | MCL1 inh confirm inactive
O=C(O)C(S)C(S)C(=O)O (stereo unspecified)	MCL1-BIM inh 84 | BCLXL inh confirm 38 | MCL1 inh confirm 86
CC[n+]1ccccc1/C=C/c1ccc(N(C)C)cc1	none (no result: MCL1-BIM inh, BCLXL inh, GLD-1 RNA inh)
COc1ccccc1N(CC(=O)NC1CCCC1)C(=O)c1csnn1	MCL1-BIM inh 69 | BCLXL inh confirm inactive | MCL1 inh confirm inactive
COCCn1c(SCC(=O)N2CCCC2=O)nc2sc(C)c(C)c2c1=O	MCL1-BIM inh 76 | BCLXL inh confirm inactive | MCL1 inh confirm inactive
CCCCC1=CC2=C(c3ccco3)C(=O)C(C)(OC(=O)c3ccc(OC)cc3)C(=O)C2=CN1CCCOC(C)C (stereo unspecified)	MCL1-BIM inh 65, BCLXL inh 63, GLD-1 RNA inh 51 | BCLXL inh confirm 72 | MCL1 inh confirm 91
COc1ccc(OCCCn2cc(/C=C3/C(=N)N4C=C(C)SC4=NC3=O)c3ccccc32)cc1	none
Cc1cc2c(cc1[N+](=O)[O-])NC(CNC(C)C)CC2 (stereo unspecified)	MCL1-BIM inh 96.0, BCLXL inh 97.5, GLD-1 RNA inh 50.8 | BCLXL inh confirm inactive | MCL1 inh confirm inactive
N#CC1=C(N)C(C#N)(C#N)[C@H](c2ccncc2)[C@H]2CC3(CC=C12)OCCO3	none
O=c1c2ccccc2nc(SCc2ccc([N+](=O)[O-])cc2)n1-c1ccccc1	none
COc1ccc(C(=O)C[n+]2cc(Br)cc3ccccc32)cc1[N+](=O)[O-]	MCL1-BIM inh 74.8, BCLXL inh 54.0 | BCLXL inh confirm inactive | MCL1 inh confirm inactive
COc1ccc(NC(=O)c2ccc(-c3nn(C)c(=O)c4ccccc34)cc2)cc1	MCL1-BIM inh 45.2 | BCLXL inh confirm inactive | MCL1 inh confirm inactive
COc1ccc(C(=O)OCC(N)=O)cc1[N+](=O)[O-]	none
CCCN1CCC2(CC1)C(C#N)=C(N)Oc1c2sc2nc(C)cc(C)c12	MCL1-BIM inh 70, BCLXL inh 69 | BCLXL inh confirm 45 | MCL1 inh confirm 46
COc1cc(C(CCN2CCCC2)c2c(OC)cc(OC)c3c(-c4ccccc4)cc(=O)oc23)cc(OC)c1OC (stereo unspecified)	none
